Each structure is given as a SMILES string. Values joined by “and” are separate entries in the source; they are usually repeats but may differ in a detail not shown here. Equal entries are not always repeated. Records with an inconclusive call do not appear. Active and inactive are the calls of the source. Unless noted, calls come from the whole dose curve; as a rule, active = well fitted curve in either direction with a large enough effect (not every such curve was filed as active); inconclusive = small, poorly fitted or top-dose-only effect, or another doubt; inactive = flat fitted curve, though single readings scatter.

System in one assay: not listed separately
Briefly: NFAT Signaling Pathway (AID 444).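 Note: carbachol stimulus at about its EC50 of 1 µM final; % is set by controls: 0 for no effect and ±100 for the full control effect.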 The conditions noted are these: Jurkat NFAT-bla M1, carbachol, beta-lactamase ratio, 5 h; at 7.69 µM (top of the series). The method, boiled down:
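Read-out: CCF4 FRET ratio (460 nm/530 nm) after 1 h RT dye loading, used for %activity and AC50 from titration series. Cells: Jurkat NFAT-β-lactamase/M1 line, treated with compound plus 1 uM carbachol for 5 h, 37 °C.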
Regarding `C[N+]1([O-])[C@@H]2CC(OC(=O)[C@@H](CO)c3ccccc3)C[C@@H]1[C@H]1O[C@H]12` (some centres undefined), the activity change, negative = inhibition is -78.2% (active).
As to `O=C(Nc1cccc(F)c1)N1CC2(CCN(C(=O)Oc3ccccc3)CC2)C1`, the activity change, negative = inhibition is 16.5% (inactive).
As to `CN1CC[C@@]2(CCCN(C(=O)c3ccco3)C2)C1`, the activity change, negative = inhibition was -15.5% (inactive).
The same measure, in the same setting: then `c1cnc(N2CC[C@@]3(CCCNC3)C2)nc1`, with -23.9% (inactive).
As to `O=C(Nc1cccc(F)c1)N1CC[C@@]2(CCCN(C(=O)Oc3ccccc3)C2)C1`, the activity change, negative = inhibition is -6.58% (inactive).
`Cc1ccccc1-c1cncnc1NCCc1cnc[nH]1`: the activity change, negative = inhibition was -8.8% (inactive).
`O=C(Nc1ccccc1)N1CC[C@@]2(CCCNC2)C1`: the activity change, negative = inhibition was 19.4% (inactive).
As for `O=C(Nc1cccc(F)c1)N1CCC2(CC1)CCN(C(=O)Oc1ccccc1)CC2`, the activity change, negative = inhibition is 12% (inactive).
Turning to `CS(=O)(=O)N1CCC2(CC1)CN(Cc1ccncc1)C2`, the activity change, negative = inhibition is 6.37% (inactive).
Still for that read-out and setting: then `c1cc(CN2CCC3(CCNCC3)CC2)ccn1`, with -8.56% (inactive).

System in another assay: not listed separately
The assay is described as follows: Stat Signaling Pathway (AID 446).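 Note: ME-180 cervical cancer cells given 40 pM IL-6 alongside compound; SIE-controlled beta-lactamase reporter measured as 460/530 nm FRET emission ratio; % is set by controls: 0 for no effect and ±100 for the full control effect.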 The conditions noted are these: ME-180 SIE beta-lactamase reporter, IL-6 stimulated, 5 h; series mostly up to 17.2 µM. The method, boiled down:
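Reporter line: ME-180 cervical carcinoma, SIE-beta-lactamase. Treatment: compound with 40 pM IL-6, 5 hrs, 37 C, in low-serum OPTI-MEM with 10 mM HEPES pH 7.3. Detection: 460/530 nm fluorescence.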
As to `N#Cc1ccc(CN2CC[C@@]3(CCCN(C(=O)Oc4ccccc4)C3)C2)cc1`, the outcome was inactive.
Same read-out and setting: next, `O=C(Oc1ccccc1)N1CCC2(CCN(Cc3ccccc3)CC2)CC1`: “inactive”; `CN1CCC2(CC1)CCN(C(=O)Oc1ccccc1)CC2`: “inactive”.
In the case of `O=C(Nc1cccc(F)c1)N1CC2(CCN(C(=O)Oc3ccccc3)CC2)C1`, the result was inactive.
Same read-out and setting: then `CN1CC[C@@]2(CCCN(C(=O)c3ccco3)C2)C1`, with “inactive”; and `c1cnc(N2CC[C@@]3(CCCNC3)C2)nc1`, with “inactive”.
In the case of `COc1ccccc1CN1CC[C@@]2(CCCN(C(=O)Oc3ccccc3)C2)C1`, the molecule was called inactive.
Same read-out and setting: then `O=C(Nc1cccc(F)c1)N1CC[C@@]2(CCCN(C(=O)Oc3ccccc3)C2)C1`, with “inactive”.
The same measure, in the same setting: next, `Cc1ccccc1-c1cncnc1NCCc1cnc[nH]1`: “inactive”.
The same measure, in the same setting: next, `O=C(Nc1ccccc1)N1CC[C@@]2(CCCNC2)C1`: “inactive”; `CN1CCCC2(CCN(C(=O)c3ccncc3)CC2)C1`: “inactive”; `CC(C)CN1CCC2(CC1)CCN(C(=O)Oc1ccccc1)CC2`: “inactive”.
In the case of `CC(C)CN1CC2(CCN(C(=O)c3ccncc3)CC2)C1`, the molecule was called inactive.
Same read-out and setting: next, `N#Cc1ccc(CN2CCCC3(CCN(C(=O)Oc4ccccc4)CC3)C2)cc1`: “inactive”.
`CS(=O)(=O)N1CCC2(CC1)CN(Cc1ccncc1)C2`: the molecule was called inactive.
As for `c1ccc(N2CC[C@@]3(CCCNC3)C2)nc1`, the result was inactive.
The same measure, in the same setting: next, `c1ccc(N2CCC3(CCNCC3)CC2)cc1`: “inactive”.
Still for that read-out and setting: then `COC(=O)N1CCC2(CCN(CC(C)C)CC2)CC1`, with “inactive”; and `c1cc(CN2CCC3(CCNCC3)CC2)ccn1`, with “inactive”; and `CCNC[C@H](O)c1cccc(O)c1`, with “inactive”.

The target of another assay is Glucocorticoid receptor (Homo sapiens) (UniProt P04150). Briefly: GR-EFC Redistribution (AID 451; calls by dose curve; note: potency is the fitted concentration of half-maximal effect). The conditions noted are these: CHO-K1 GR-EFC translocation, beta-gal luminescence, 2 h. The method, boiled down: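 Translocation of GR-ED fusion to nuclear EA restores b-gal, read by luminescence after 1 h room-temperature detection. Engineered CHO-K1 biosensor cells, 1,000/well, exposed 2 h at 37 C to titrations up to 46 uM final.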
Sequence of Glucocorticoid receptor (Homo sapiens) (P04150 whole entry, looked up, the tested form may be a part): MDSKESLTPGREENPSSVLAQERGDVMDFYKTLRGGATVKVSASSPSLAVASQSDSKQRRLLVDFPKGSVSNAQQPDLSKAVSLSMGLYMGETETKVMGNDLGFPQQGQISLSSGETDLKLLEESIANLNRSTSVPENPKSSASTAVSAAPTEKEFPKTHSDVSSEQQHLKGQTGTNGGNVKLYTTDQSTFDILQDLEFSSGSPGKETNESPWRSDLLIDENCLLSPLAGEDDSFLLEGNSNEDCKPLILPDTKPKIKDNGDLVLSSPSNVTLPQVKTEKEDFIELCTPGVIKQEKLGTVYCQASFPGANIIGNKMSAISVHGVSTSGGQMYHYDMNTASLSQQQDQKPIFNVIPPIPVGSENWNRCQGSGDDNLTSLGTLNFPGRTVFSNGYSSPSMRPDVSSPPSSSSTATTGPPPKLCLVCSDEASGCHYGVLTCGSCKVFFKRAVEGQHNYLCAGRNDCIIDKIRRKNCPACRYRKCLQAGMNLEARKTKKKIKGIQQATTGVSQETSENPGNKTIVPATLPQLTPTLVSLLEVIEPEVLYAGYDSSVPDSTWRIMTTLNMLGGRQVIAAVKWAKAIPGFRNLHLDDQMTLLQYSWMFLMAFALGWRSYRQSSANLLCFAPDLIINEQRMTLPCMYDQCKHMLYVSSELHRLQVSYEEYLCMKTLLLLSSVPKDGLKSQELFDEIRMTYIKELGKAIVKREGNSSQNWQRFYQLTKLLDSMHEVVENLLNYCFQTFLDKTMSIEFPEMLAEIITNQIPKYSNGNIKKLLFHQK
Regarding `N#Cc1ccc(CN2CC[C@@]3(CCCN(C(=O)Oc4ccccc4)C3)C2)cc1`, the Potency was > 46 µM (inactive).
As for `O=C(Oc1ccccc1)N1CCC2(CCN(Cc3ccccc3)CC2)CC1`, the Potency is > 46 µM (inactive).
Still for that read-out and setting: next, `C[N+]1([O-])[C@@H]2CC(OC(=O)[C@@H](CO)c3ccccc3)C[C@@H]1[C@H]1O[C@H]12` (some centres undefined): > 20.6 µM (inactive) and > 9.22 µM (inactive).
Same read-out and setting: then `CN1CCC2(CC1)CCN(C(=O)Oc1ccccc1)CC2`, with > 46 µM (inactive).
The same measure, in the same setting: next, `O=C(Nc1cccc(F)c1)N1CC2(CCN(C(=O)Oc3ccccc3)CC2)C1`: > 46 µM (inactive).
In the case of `CN1CC[C@@]2(CCCN(C(=O)c3ccco3)C2)C1`, the Potency was > 46 µM (inactive).
Still for that read-out and setting: then `c1cnc(N2CC[C@@]3(CCCNC3)C2)nc1`, with > 46 µM (inactive); and `COc1ccccc1CN1CC[C@@]2(CCCN(C(=O)Oc3ccccc3)C2)C1`, with > 46 µM (inactive).
Still for that read-out and setting: then `O=C(Nc1cccc(F)c1)N1CC[C@@]2(CCCN(C(=O)Oc3ccccc3)C2)C1`, with > 46 µM (inactive).
In the case of `Cc1ccccc1-c1cncnc1NCCc1cnc[nH]1`, the Potency was > 46 µM (inactive).
Same read-out and setting: then `O=C(Nc1ccccc1)N1CC[C@@]2(CCCNC2)C1`, with > 46 µM (inactive); and `CN1CCCC2(CCN(C(=O)c3ccncc3)CC2)C1`, with > 46 µM (inactive).
As to `CC(C)CN1CCC2(CC1)CCN(C(=O)Oc1ccccc1)CC2`, the Potency was > 46 µM (inactive).
With `CC(C)CN1CC2(CCN(C(=O)c3ccncc3)CC2)C1`, the Potency was > 46 µM (inactive).
For `N#Cc1ccc(CN2CCC3(CC2)CCN(C(=O)Oc2ccccc2)CC3)cc1`, the Potency was > 46 µM (inactive).
Take `O=C(Nc1cccc(F)c1)N1CCC2(CC1)CCN(C(=O)Oc1ccccc1)CC2`: the Potency is > 46 µM (inactive).
`N#Cc1ccc(CN2CCCC3(CCN(C(=O)Oc4ccccc4)CC3)C2)cc1`: the Potency is > 46 µM (inactive).
Still for that read-out and setting: then `CS(=O)(=O)N1CCC2(CC1)CN(Cc1ccncc1)C2`, with > 46 µM (inactive); and `O=C(c1ccncc1)N1CCC2(CC1)CN(Cc1ccccc1)C2`, with > 46 µM (inactive); and `c1ccc(N2CC[C@@]3(CCCNC3)C2)nc1`, with > 46 µM (inactive).
Regarding `c1ccc(N2CCC3(CCNCC3)CC2)cc1`, the Potency was > 46 µM (inactive).
Consider `COC(=O)N1CCC2(CCN(CC(C)C)CC2)CC1`, for which the Potency was > 46 µM (inactive).
`c1cc(CN2CCC3(CCNCC3)CC2)ccn1`: the Potency is > 46 µM (inactive).
On the same count and under the same terms, then `CCNC[C@H](O)c1cccc(O)c1`, with > 20.6 µM (inactive).

Source of the values: PubChem BioAssay (NCATS).
